Jurkat NFkB inh – inhibitors of induced NF-kB luciferase reporter, primary screen, TCR NF-kB activation inhibitor project, cell-based, luminescence, uHTS. AID 435003, 2010. inhibition, % at 4 µM. actives 0.53% (n = 330,000). Jurkat, PMA/ionomycin-induced NF-kB luciferase reporter; in the data active means inhibition above about 50%
Shn3 inh set2 – reduction of Shn3 3'UTR firefly luciferase signal, primary screen, Schnurri-3 inhibitor project, cell-based, Clone20 osteoblasts, set 2; Clone20 osteoblast Shn3 3'UTR firefly luciferase, 24 h; inhibition, % at 12.5 µM; actives 0.52% (n = 360,000); AID 588674, 2011;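 active means mean inhibition of at least 75% with every replicate also reaching 75%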
LMP1 NFkB inh – EBV LMP1-driven NF-kappaB luciferase reporter inhibitors, primary screen, cell-based, luminescence, single point | LMP1-induced NF-kappaB luciferase reporter cells | actives 0.69% (n = 350,000) | inhibition, % at 12.5 µM | AID 504558, 2011; in the data active means inhibition above about 41%
Gli-Sufu antag – Gli-Sufu pathway antagonists, primary screen, luciferase luminescence, Sufu-KO-LIGHT cells, uHTS. inhibition, % at 5 µM. actives 0.74% (n = 340,000). AID 588413, 2011. Sufu-KO-LIGHT fibroblasts, Gli luciferase reporter luminescence;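 active means inhibition above about 55%, limit read from the data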
MITF TRPM1 inh – inhibitors of MITF-dependent TRPM1 promoter reporter, primary screen, cell-based, SK-MEL-5, single point, luciferase | AID 488899, 2010 | SK-MEL-5 TRPM1 promoter luciferase, 24 h | actives 0.83% (n = 330,000) | inhibition, % at 12.5 µM;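 active means mean inhibition across replicates of 60% or more, whatever share of single replicates reaches that level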
697 NFkB inh – inhibitors of PMA/ionomycin-induced NF-kB reporter, 697 cells, primary screen, B-cell NF-kB inhibitor project, cell-based, luminescence, uHTS | 697 B-cell NF-kB luciferase reporter, 16 h | inhibition, % at 4 µM | actives 0.33% (n = 330,000) | AID 435022, 2010; in the data active means inhibition above about 35%
Jurkat NFkB conf – PMA/ionomycin-induced NF-kB reporter inhibitors, Jurkat retest, confirmation, T-cell NF-kB inhibitor project, cell-based, luminescence, single concentration. Jurkat NF-kB luciferase, 16 h. inhibition, % at 4 µM. shares compounds with Jurkat NFkB inh. actives 27% (n = 2,700);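 active means inhibition reaching about 45% at 4 µM in either replicate, limit read from the data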
697 NFkB conf – PMA/ionomycin-induced NF-kB reporter inhibitors, 697 retest, confirmation, B-cell NF-kB inhibitor project, cell-based, luminescence, single concentration; shares compounds with 697 NFkB inh; 697 B-cell NF-kB luciferase, 16 h; inhibition, % at 4 µM; actives 35% (n = 2,000); AID 449746, 2010; in the data active means inhibition mostly above about 28%, no sharp cut-off; inactive means mostly below about 22%
Numbers stand for hits. The list is not random: actives were taken first. Their share in the collection is about 2.3%.

`O=C(Nc1nc2cc3c(cc2s1)OCO3)C1CCCCC1` gave Jurkat NFkB inh inactive, Shn3 inh set2 inactive, LMP1 NFkB inh inactive, Gli-Sufu antag inactive, MITF TRPM1 inh inactive, 697 NFkB inh inactive and Jurkat NFkB conf inactive.
Cn1ncc2c(Nc3ccc(-c4ccccc4)cc3)ncnc21 was read as Jurkat NFkB inh inactive, Shn3 inh set2 inactive, LMP1 NFkB inh inactive, Gli-Sufu antag inactive, MITF TRPM1 inh inactive, 697 NFkB inh inactive and 697 NFkB conf inactive.
`CC(C)Oc1cc(O)c2c(=O)c(-c3ccc(O)cc3)coc2c1` gave Jurkat NFkB inh inactive, Shn3 inh set2 inactive, LMP1 NFkB inh inactive, Gli-Sufu antag inactive, MITF TRPM1 inh inactive, 697 NFkB inh inactive and 697 NFkB conf inactive.
For CC(C)(C)c1ccc(NC(=O)c2ccsc2)cc1 the results were Jurkat NFkB inh inactive, Shn3 inh set2 inactive, Gli-Sufu antag inactive, 697 NFkB inh inactive, Jurkat NFkB conf inactive and 697 NFkB conf inactive.
`CCN(CC)c1ccc(/C=C/c2cccc[n+]2C)c(OC)c1` gave Jurkat NFkB inh 93.9, Shn3 inh set2 89.1, LMP1 NFkB inh inactive, Gli-Sufu antag 89.0, MITF TRPM1 inh 68.1, 697 NFkB inh 75.4, Jurkat NFkB conf 77.6 and 697 NFkB conf 87.5.
Screening Cc1ccc(C(CC(=O)N2CCCCC2)c2ccccc2)c(O)c1C (stereo not drawn) returned Jurkat NFkB inh inactive, Shn3 inh set2 inactive, LMP1 NFkB inh inactive, Gli-Sufu antag inactive, MITF TRPM1 inh inactive and 697 NFkB inh inactive.
Screening CC(C)c1ccc2nc(NC(=O)C3CC3)sc2c1 returned Jurkat NFkB inh inactive, Shn3 inh set2 inactive, LMP1 NFkB inh inactive, Gli-Sufu antag inactive, MITF TRPM1 inh inactive, 697 NFkB inh inactive and Jurkat NFkB conf inactive.
`COC(=O)C1=C(C)N(Cc2ccccc2)C(=NCCc2cccnc2)N[C@H]1c1ccccc1` gave Jurkat NFkB inh inactive, Shn3 inh set2 inactive, LMP1 NFkB inh inactive, Gli-Sufu antag inactive, MITF TRPM1 inh inactive and 697 NFkB inh inactive.
For COc1ccccc1CNC(=O)C1CC(=O)N(c2ccc(C)c(C)c2)C1 (stereo not drawn) the results were Jurkat NFkB inh inactive, Shn3 inh set2 inactive, LMP1 NFkB inh inactive, Gli-Sufu antag inactive, MITF TRPM1 inh inactive and 697 NFkB inh inactive.
`CCc1ccc(NC(=O)Cn2nnc(C(=O)NCc3cccs3)c2N)cc1` gave Jurkat NFkB inh inactive, Shn3 inh set2 inactive, LMP1 NFkB inh inactive, Gli-Sufu antag inactive, MITF TRPM1 inh inactive and 697 NFkB inh inactive.
Screening O=C(c1ccccc1)c1cnc(Nc2ccccc2Cl)s1 returned Jurkat NFkB inh inactive, Shn3 inh set2 inactive, LMP1 NFkB inh inactive, Gli-Sufu antag inactive, MITF TRPM1 inh inactive, 697 NFkB inh inactive and Jurkat NFkB conf inactive.
For Nc1nc(F)nc2c1ncn2[C@@H]1O[C@H](CO)[C@@H](O)[C@H]1O the results were Jurkat NFkB inh 93.4, Shn3 inh set2 95.7, LMP1 NFkB inh 91.1, Gli-Sufu antag 70.8, MITF TRPM1 inh 92.8, 697 NFkB inh 74.8, Jurkat NFkB conf 88.8 and 697 NFkB conf 92.0.
For CC(=O)c1cccc(Nc2nc(-c3ccccc3)cs2)c1 the results were Jurkat NFkB inh inactive, Shn3 inh set2 inactive, LMP1 NFkB inh inactive, Gli-Sufu antag inactive, MITF TRPM1 inh inactive, 697 NFkB inh inactive and Jurkat NFkB conf inactive.
`Brc1ccc(-c2cn3ccccc3n2)cc1` gave Jurkat NFkB inh inactive, Shn3 inh set2 inactive, LMP1 NFkB inh inactive, Gli-Sufu antag inactive, MITF TRPM1 inh inactive, 697 NFkB inh inactive, Jurkat NFkB conf inactive and 697 NFkB conf inactive.
Screening CCc1ccc(-c2cnc3ccccc3n2)cc1NC(=O)CNC(=O)c1ccccc1 returned Jurkat NFkB inh inactive, Shn3 inh set2 inactive, LMP1 NFkB inh inactive, Gli-Sufu antag inactive, MITF TRPM1 inh inactive, 697 NFkB inh inactive, Jurkat NFkB conf inactive and 697 NFkB conf inactive.
For CN(C)c1ccc(-c2noc(-c3ccccc3O)n2)cc1 the results were Jurkat NFkB inh inactive, Shn3 inh set2 inactive, LMP1 NFkB inh inactive, Gli-Sufu antag inactive, MITF TRPM1 inh inactive, 697 NFkB inh inactive, Jurkat NFkB conf inactive and 697 NFkB conf inactive.
Cn1c2c(c(=O)n(C)c1=O)C(C(F)(F)F)(C(F)(F)F)N=C(c1ccc(Cl)cc1)N2 was read as Jurkat NFkB inh 71.4, Shn3 inh set2 80.8, LMP1 NFkB inh inactive, Gli-Sufu antag 87.8, MITF TRPM1 inh 71.9, 697 NFkB inh 96.9, Jurkat NFkB conf 85.8 and 697 NFkB conf inactive.
Screening Cc1ccc(-c2nc3cc(N)ccc3o2)cc1 returned Jurkat NFkB inh inactive, Shn3 inh set2 inactive, LMP1 NFkB inh inactive, Gli-Sufu antag inactive, MITF TRPM1 inh inactive, 697 NFkB inh inactive, Jurkat NFkB conf inactive and 697 NFkB conf inactive.
Screening Cc1ccc2nc(-c3ccc(SCC(=O)Nc4ccc5c(c4)OCCO5)nc3)[nH]c2c1 returned Jurkat NFkB inh inactive, Shn3 inh set2 inactive, LMP1 NFkB inh inactive, Gli-Sufu antag inactive, MITF TRPM1 inh inactive, 697 NFkB inh inactive and Jurkat NFkB conf inactive.
For Cc1[nH]c2ccccc2c1/C=C/c1nc2ccccc2c(=O)[nH]1 the results were Jurkat NFkB inh inactive, LMP1 NFkB inh inactive, Gli-Sufu antag inactive, MITF TRPM1 inh inactive, 697 NFkB inh inactive and Jurkat NFkB conf inactive.
For CSc1ccc(NC(=O)Nc2cc(C)ccn2)cc1 the results were Jurkat NFkB inh inactive, Shn3 inh set2 inactive, LMP1 NFkB inh inactive, Gli-Sufu antag inactive, MITF TRPM1 inh inactive, 697 NFkB inh inactive, Jurkat NFkB conf inactive and 697 NFkB conf inactive.
`CC(C)c1ccc2oc(-c3ccc(N)cc3)nc2c1` gave Jurkat NFkB inh inactive, Shn3 inh set2 inactive, LMP1 NFkB inh inactive, Gli-Sufu antag inactive, MITF TRPM1 inh inactive, 697 NFkB inh inactive, Jurkat NFkB conf inactive and 697 NFkB conf inactive.
CCn1c(C)[n+](Cc2ccccc2)c2ccc(Cl)cc21 was read as Jurkat NFkB inh inactive, Shn3 inh set2 inactive, LMP1 NFkB inh inactive, Gli-Sufu antag inactive, MITF TRPM1 inh inactive and 697 NFkB inh inactive.
For Nc1nc(Cl)nc2c1ncn2C1CC(O)C(CO)O1 (stereo not drawn) the results were Jurkat NFkB inh 50.8, Shn3 inh set2 89.8, LMP1 NFkB inh inactive, MITF TRPM1 inh inactive, 697 NFkB inh 64.7, Jurkat NFkB conf 50.0 and 697 NFkB conf 67.6.
Cc1ccnc(NC(=O)Nc2ccc(F)cc2)c1 was read as Jurkat NFkB inh inactive, Shn3 inh set2 inactive, LMP1 NFkB inh inactive, Gli-Sufu antag inactive, MITF TRPM1 inh inactive, 697 NFkB inh inactive, Jurkat NFkB conf inactive and 697 NFkB conf inactive.

Screening results as filed in PubChem BioAssay.
